Assay results as given in PubChem BioAssay (NCATS).
Results filed as inconclusive are left out. A call without a number means that no potency is given here. Active and inactive are the calls of the source. Unless noted, the call rests on the fitted dose curve; in most records, active means well fitted curve in the direction sought with a large enough effect; inconclusive means small, poorly fitted or top-dose-only effect, or another doubt; inactive means no such curve, though single readings can be large; an effect the other way counts as inactive or inconclusive.

What was measured:
[1] = target: Peptidyl-prolyl cis-trans isomerase NIMA-interacting 1 (Homo sapiens) (UniProt Q13526); experiment: qHTS Validation Assay to Find Inhibitors of Pin1 (AID 504536; active means well fitted inhibition curve with a large enough effect in the polarisation, with a control signal flat, not every such curve was filed as active; the % refers to the polarisation)
Chain of Peptidyl-prolyl cis-trans isomerase NIMA-interacting 1 (Homo sapiens) (Q13526 whole entry, looked up): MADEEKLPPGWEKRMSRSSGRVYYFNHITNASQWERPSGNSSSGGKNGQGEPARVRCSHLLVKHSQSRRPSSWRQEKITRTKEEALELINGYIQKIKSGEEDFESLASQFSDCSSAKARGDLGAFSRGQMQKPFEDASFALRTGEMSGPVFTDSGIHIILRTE
Method in brief: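 Fluorescence polarization competition: compounds (titration) displace HiFluor-488-labeled Pin1-1b peptide from Pin1 (0.3 uM final) in pH 7.5 HEPES buffer with DTT, 10 min at room temperature; %Activity normalized to no-enzyme wells, curves fitted.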

[2] = target: Phosphoglycerate kinase, glycosomal (Trypanosoma brucei brucei) (UniProt P07378); experiment: qHTS Validation Assay to Find Inhibitors of Phosphoglycerate Kinase (AID 504547)
Chain of Phosphoglycerate kinase, glycosomal (Trypanosoma brucei brucei) (P07378 whole entry, looked up): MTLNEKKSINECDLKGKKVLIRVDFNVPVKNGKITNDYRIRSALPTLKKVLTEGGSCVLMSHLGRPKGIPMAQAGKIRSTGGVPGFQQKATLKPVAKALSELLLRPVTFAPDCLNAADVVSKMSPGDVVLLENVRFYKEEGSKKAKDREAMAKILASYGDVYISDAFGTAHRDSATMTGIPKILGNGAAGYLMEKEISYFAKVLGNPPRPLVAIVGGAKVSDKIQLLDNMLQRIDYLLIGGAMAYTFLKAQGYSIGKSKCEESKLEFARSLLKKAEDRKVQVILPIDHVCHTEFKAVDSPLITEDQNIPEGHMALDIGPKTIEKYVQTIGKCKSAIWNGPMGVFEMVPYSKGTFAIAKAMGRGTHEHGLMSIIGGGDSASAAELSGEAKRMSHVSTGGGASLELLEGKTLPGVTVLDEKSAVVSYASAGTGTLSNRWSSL
Method in brief: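 Inhibition of the enzyme is judged by a Kinase-Glo Plus luminescent signal following a one-hour incubation at room temperature. Because 1,3-BPG is unstable, it is made in situ by GAPDH at 100nM final; no-PGK wells define the baseline.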

[3] = target: phosphoglycerate mutase (Leishmania major) (UniProt Q4Q090); experiment: qHTS Validation Assay to Find Inhibitors of Phosphoglycerate Mutase (AID 504548); details: Potency: inhibition qHTS; further: potency means the concentration at half of the fitted maximal effect
Chain of phosphoglycerate mutase (Leishmania major) (Q4Q090 1-553): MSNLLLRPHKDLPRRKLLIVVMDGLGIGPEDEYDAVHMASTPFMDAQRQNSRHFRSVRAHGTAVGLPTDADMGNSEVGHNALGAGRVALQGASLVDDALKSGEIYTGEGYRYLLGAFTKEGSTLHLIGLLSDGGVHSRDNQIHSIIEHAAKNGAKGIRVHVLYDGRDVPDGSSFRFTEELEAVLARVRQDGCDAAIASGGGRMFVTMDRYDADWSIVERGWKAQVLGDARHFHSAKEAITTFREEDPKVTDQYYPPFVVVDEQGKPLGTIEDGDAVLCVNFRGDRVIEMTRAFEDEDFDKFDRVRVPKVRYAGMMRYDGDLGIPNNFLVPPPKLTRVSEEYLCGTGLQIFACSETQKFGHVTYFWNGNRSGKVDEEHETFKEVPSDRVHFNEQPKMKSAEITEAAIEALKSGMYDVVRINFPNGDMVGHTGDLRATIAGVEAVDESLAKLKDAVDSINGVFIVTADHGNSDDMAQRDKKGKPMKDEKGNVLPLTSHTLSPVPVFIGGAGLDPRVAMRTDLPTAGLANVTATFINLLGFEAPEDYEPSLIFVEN
Method in brief: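 L. major PGAM (1.25nM final) was added to substrate buffer and pinned compound, incubated 45 minutes at room temperature, then Kinase-GloPlus added; luminescence read after 10 minutes. Buffer: 100 mM TEA pH 7.6, 5 mM MgCl2, 0.01% Tween-20.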

[4] = Inducers of the Endoplasmic Reticulum Stress Response (ERSR) in human glioma: Validation (AID 504836)
Method in brief: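 ERSR induction read as luciferase luminescence (Bright-Glo, 10 min at room temperature) in stably transfected human U87-MG glioma cells exposed to compounds for 16 h, using GRP78 as sensor.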

[5] = target: Ubiquitin carboxyl-terminal hydrolase 1 (Homo sapiens) (UniProt O94782); experiment: Inhibitors of USP1/UAF1: Pilot qHTS (AID 504865);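 further: rhodamine fluorescence freed from ubiquitin-rhodamine substrate followed over time; top concentration of the series differs between compounds; nearly all actives have a fitted effect of over 35% in size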
Chain of Ubiquitin carboxyl-terminal hydrolase 1 (Homo sapiens) (O94782 whole entry, looked up): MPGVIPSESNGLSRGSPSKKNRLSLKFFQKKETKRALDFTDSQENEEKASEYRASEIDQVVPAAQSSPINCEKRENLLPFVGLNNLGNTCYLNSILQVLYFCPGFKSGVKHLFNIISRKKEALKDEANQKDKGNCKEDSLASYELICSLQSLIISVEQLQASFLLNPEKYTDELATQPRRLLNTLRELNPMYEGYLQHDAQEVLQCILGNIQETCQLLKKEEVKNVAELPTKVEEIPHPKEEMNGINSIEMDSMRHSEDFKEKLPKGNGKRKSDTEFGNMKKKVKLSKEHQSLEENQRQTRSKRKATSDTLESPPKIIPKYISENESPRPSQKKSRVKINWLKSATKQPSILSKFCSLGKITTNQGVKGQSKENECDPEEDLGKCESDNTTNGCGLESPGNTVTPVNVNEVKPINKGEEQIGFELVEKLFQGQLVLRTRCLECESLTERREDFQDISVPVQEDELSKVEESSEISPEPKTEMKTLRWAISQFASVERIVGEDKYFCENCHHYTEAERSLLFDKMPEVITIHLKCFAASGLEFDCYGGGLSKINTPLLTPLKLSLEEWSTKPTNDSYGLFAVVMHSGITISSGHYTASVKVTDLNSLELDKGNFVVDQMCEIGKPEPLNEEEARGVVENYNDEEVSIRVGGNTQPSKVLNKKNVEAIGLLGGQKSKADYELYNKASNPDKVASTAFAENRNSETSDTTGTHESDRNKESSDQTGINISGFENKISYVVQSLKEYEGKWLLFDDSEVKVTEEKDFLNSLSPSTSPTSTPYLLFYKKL
Method in brief: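 USP1/UAF1 complex at 1 nM preincubated 15 min at room temperature with compound, then Ub-Rho substrate added at 150 nM final. Fluorescence (480/540 nm) read kinetically in 50 mM HEPES pH 7.8, 0.5 mM EDTA, 1 mM TCEP, 0.1 mg/ml BSA, 0.01% Tween-20.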

[6] = qHTS for Inhibitors of ATXN expression: Validation of Cytotoxic Assay (AID 588349)
Method in brief: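 HEK293 cells were dosed with titrated compounds for 72 hr at 37 degrees C. Viability was read by CellTiter Glo luminescence, with intracellular ATP as the marker of cell survival.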

[7] = qHTS for Inhibitors of ATXN expression: Validation (AID 588378); further: nearly all actives have a fitted effect of over 75% in size; further: potency means the concentration at half of the fitted maximal effect
Method in brief: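 HEK293 cells carrying ATXN2-firefly luciferase reporter, treated with compound 24 h at 37 °C. Viability read first by CellTiter-Fluor (405/525 nm), then reporter expression by Bright-Glo luminescence; controls were a known ATXN2 expression inhibitor and a luciferase inhibitor.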

[8] = target: Estrogen receptor (Homo sapiens) (UniProt P03372); experiment: qHTS assay for small molecule antagonists of estrogen receptor alpha signaling (AID 588513; active means well fitted curve in the direction sought with a large enough effect in the signal ratio, with a control signal flat, not every such curve was filed as active; the % refers to the signal ratio)
Chain of Estrogen receptor (Homo sapiens) (P03372 whole entry, looked up): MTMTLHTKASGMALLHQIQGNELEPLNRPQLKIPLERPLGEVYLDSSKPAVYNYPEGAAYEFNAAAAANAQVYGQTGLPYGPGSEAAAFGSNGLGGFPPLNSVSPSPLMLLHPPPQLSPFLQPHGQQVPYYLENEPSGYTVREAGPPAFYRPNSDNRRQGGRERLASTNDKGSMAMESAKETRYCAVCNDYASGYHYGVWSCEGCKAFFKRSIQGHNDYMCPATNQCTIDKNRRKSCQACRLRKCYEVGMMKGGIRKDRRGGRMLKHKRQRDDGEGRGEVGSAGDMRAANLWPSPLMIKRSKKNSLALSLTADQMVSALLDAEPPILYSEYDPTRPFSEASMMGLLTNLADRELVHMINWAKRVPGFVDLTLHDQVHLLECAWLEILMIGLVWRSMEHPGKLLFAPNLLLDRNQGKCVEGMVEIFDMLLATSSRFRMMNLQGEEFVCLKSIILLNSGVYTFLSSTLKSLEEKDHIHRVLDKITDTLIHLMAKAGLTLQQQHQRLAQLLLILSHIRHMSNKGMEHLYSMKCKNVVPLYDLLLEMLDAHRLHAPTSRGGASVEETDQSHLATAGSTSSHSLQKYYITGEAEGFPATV
Method in brief: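 ER-alpha-UAS-bla GripTite HEK 293 cells in 2% charcoal/dextran-treated FBS medium; compounds titrated (1:2, duplicate), then stimulated with 0.5 nM 17-beta-estradiol for 18 h at 37C. CCF4 beta-lactamase fluorescence; Hill-fit IC50 and efficacy.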

[9] = target: Estrogen receptor (Homo sapiens) (UniProt P03372); experiment: qHTS assay for small molecule agonists of estrogen receptor alpha signaling (AID 588514; calls by dose curve; further: nearly all actives have a fitted effect of over 70% in size)
Method in brief: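 ER-alpha-UAS-bla GripTite HEK 293 cells in medium with 2% charcoal/dextran-treated FBS were treated with compound titrations at 37 C for 18 hrs; beta-lactamase reporter read by CCF4 fluorescence after 2 hrs at RT.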

[10] = target: DNA dC->dU-editing enzyme APOBEC-3G (Homo sapiens) (UniProt Q9HC16); experiment: qHTS for inhibitors of Vif-A3G interactions: Validation (AID 588379)
Chain of DNA dC->dU-editing enzyme APOBEC-3G (Homo sapiens) (Q9HC16 whole entry, looked up): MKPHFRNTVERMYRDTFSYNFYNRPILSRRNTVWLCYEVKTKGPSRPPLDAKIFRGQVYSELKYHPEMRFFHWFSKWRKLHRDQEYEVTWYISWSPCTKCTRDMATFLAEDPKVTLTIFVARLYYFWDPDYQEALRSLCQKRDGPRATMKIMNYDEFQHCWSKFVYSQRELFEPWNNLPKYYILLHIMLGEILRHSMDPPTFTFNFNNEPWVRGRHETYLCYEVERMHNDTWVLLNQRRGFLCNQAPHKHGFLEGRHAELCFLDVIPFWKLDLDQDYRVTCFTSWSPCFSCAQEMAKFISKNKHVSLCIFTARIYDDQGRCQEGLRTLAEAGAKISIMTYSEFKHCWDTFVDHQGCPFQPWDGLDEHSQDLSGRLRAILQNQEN
Method in brief: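 HeLa cells stably expressing Vif and A3G-eYFP, 700 cells/well, incubated overnight at 37 deg C, then exposed to compound overnight at 37 deg C. Inhibition of Vif-mediated degradation read as increased yellow fluorescence (Ex 488/Em 500-530) by laser-scanning cytometry.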

Row | Compound | Potency [1] | Potency [2] | Potency [3] | outcome [4] | Potency [5] | Potency [6] | Potency [7] | Potency [8] | Potency [9] | outcome [10]
1 | CN(C(=O)Cc1ccc(Cl)c(Cl)c1)C(CN1CCCC1)c1cccc(OCC(=O)O)c1 (stereo not given) | inactive | inactive | inactive | inactive | inactive | inactive | – | – | – | –
2 | NC(=O)CI | inactive | inactive | inactive | inactive | inactive | inactive | – | – | – | –
3 | C=CCN(C1=NCCN1)c1c(Cl)cccc1Cl | inactive | inactive | inactive | inactive | inactive | inactive | – | – | – | –
4 | CC1(C(=O)O)C2CCC(O2)C1(C)C(=O)O (stereo not given) | inactive | inactive | inactive | inactive | inactive | – | – | – | – | –
5 | CC(C)(O)[C@@H]1C2OC(=O)[C@@H]1[C@]1(O)C[C@H]3O[C@]34C(=O)O[C@H]2[C@]14C (tested in a mixture with another compound) | inactive | inactive | inactive | inactive | inactive | inactive | – | – | – | –
6 | NC(CCCCCP(=O)(O)O)C(=O)O (stereo not given) | inactive | inactive | inactive | inactive | inactive | inactive | – | – | – | –
7 | NNC(N)=O | inactive | inactive | inactive | inactive | inactive | inactive | inactive | inactive | inactive | –
8 | CCCn1c(C)c(C(=O)c2ccc3ccccc3c2)c2ccccc21 | inactive | inactive | inactive | inactive | – | – | inactive | – | – | –
9 | CCS(=O)(=O)Nc1cccc(C(=C2CCCCC2)c2cnc[nH]2)c1 | inactive | inactive | inactive | inactive | inactive | inactive | inactive | – | – | –
10 | C=CCN1CCC23c4c5ccc(O)c4O[C@H]2C(=O)CC[C@@]3(O)C1C5 (stereo not given in full) | inactive | inactive | inactive | inactive | inactive | inactive | inactive | – | – | –
11 | C[N+]1(C)CCN(c2ccccc2)CC1 | inactive | inactive | inactive | inactive | inactive | – | inactive | – | – | –
12 | CP(=O)(O)C1=CCNCC1 | inactive | inactive | inactive | inactive | inactive | inactive | inactive | – | – | –
13 | CC(C)(C)c1cc(C=C(C#N)C#N)cc(C(C)(C)C)c1O | inactive | inactive | inactive | inactive | – | – | 0.631 µM (active) | – | – | –
14 | CN1CCC(c2c[nH]c3ccc(O)cc23)CC1 | inactive | inactive | inactive | inactive | inactive | inactive | inactive | – | – | inactive
15 | CN1CCc2cccc(Cl)c2CC1 | inactive | inactive | inactive | inactive | inactive | inactive | inactive | – | – | –
16 | O=[N+]([O-])c1cc(O)c(O)c([N+](=O)[O-])c1 | inactive | inactive | inactive | inactive | inactive | – | inactive | – | – | inactive

Row | Compound | Potency [1] | Potency [2] | Potency [3] | outcome [4] | Potency [5] | Potency [6] | Potency [7] | Potency [8] | Potency [9] | outcome [10]
17 | C[C@H](N)CN1CCc2ccc(Br)cc21 | inactive | inactive | inactive | inactive | inactive | – | 15.8 µM (active) | – | – | –
18 | O=C1CC[C@@]2(O)C3Cc4ccc(O)c5c4C2(CCN3CC2CC2)[C@H]1O5 (stereo not given in full) | inactive | inactive | inactive | inactive | inactive | inactive | inactive | – | – | –
19 | C/C(O)=C(\C#N)C(=O)Nc1cc(Br)ccc1Br | inactive | inactive | inactive | inactive | – | inactive | – | – | – | –
20 | O=c1c2ccccc2[se]n1-c1ccccc1 | inactive | inactive | 7.57 µM (active) | inactive | inactive | – | inactive | – | – | –
21 | c1ccc2c(c1)[I+]c1ccccc1-2 | inactive | inactive | inactive | inactive | inactive | – | – | – | – | inactive
22 | CCCN(CCC)C1Cc2cc(OC)c(OC)cc2C1 | inactive | inactive | inactive | inactive | inactive | inactive | inactive | – | – | inactive
23 | CCCN(CCC)CCc1c[nH]c2ccc(C(N)=O)cc12 | inactive | inactive | inactive | inactive | inactive | – | inactive | – | – | –
24 | CO[C@H]1CC=C2CCN3CCC4=C(CC(=O)OC4)[C@]23C1 | inactive | inactive | inactive | inactive | inactive | inactive | inactive | – | – | –
25 | COc1ccc2c(c1)[C@@]13CCCC[C@H]1[C@@H](C2)NCC3 | inactive | inactive | inactive | inactive | – | inactive | – | – | – | –
26 | C[N+](C)(C)CCOC(=O)CBr | inactive | inactive | inactive | inactive | inactive | inactive | inactive | – | – | –
27 | NC(=O)COc1c(F)cc(SCCNS(=O)(=O)c2ccccc2)cc1F | inactive | inactive | inactive | inactive | inactive | – | inactive | – | – | –
28 | N[C@@H](Cn1oc(=O)[nH]c1=O)C(=O)O | inactive | inactive | inactive | inactive | inactive | inactive | inactive | – | – | inactive
29 | CC(N)c1cccc(Cl)c1Cl (stereo not given) | inactive | inactive | inactive | inactive | inactive | inactive | inactive | – | – | –
30 | CC(Cc1ccc(OCC(=O)O)cc1)NCC(O)c1cccc(Cl)c1 (stereo not given) | inactive | inactive | inactive | inactive | inactive | – | inactive | – | – | –
31 | CC(C)[C@@]1(NC(=O)[C@@H]2C[C@@H]3c4cccc5[nH]cc(c45)C[C@H]3N(C)C2)O[C@@]2(O)[C@@H]3CCCN3C(=O)[C@H](Cc3ccccc3)N2C1=O | inactive | inactive | inactive | inactive | inactive | inactive | – | – | – | inactive
